Assay results published in PubChem BioAssay (Tox21).
Inconclusive results are not listed. The source made the active and inactive calls. Unless noted, calls come from the whole dose curve.

Tests used:
[1] = qHTS assay to identify small molecule agonists of the AP-1 signaling pathway - cell viability counter screen (AID 1159525); note: nearly all actives have a fitted effect of over 55% in size; note: potency is the fitted concentration of half-maximal effect
Outline: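 Luminescent ATP readout (Cell Titer Glo, 30 min RT), normalised to DMSO and tetra n-octyl ammonium bromide controls. Cells were ME-180 AP-1-bla in 0.5% dialyzed FBS Opti-MEM, with a 5 h, 37 °C compound exposure.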

[2] = qHTS assay to identify small molecule agonists of the AP-1 signaling pathway (AID 1159526); note: % is set by controls: 0 for no effect and ±100 for the full control effect
[3] = target: Retinoic acid receptor RXR-alpha (Homo sapiens) (UniProt P19793); experiment: qHTS assay to identify small molecule agonists of the RXR signaling pathway (AID 1159527); note: % is set by controls: 0 for no effect and ±100 for the full control effect; nearly all actives have a fitted effect of over 35% in size
Retinoic acid receptor RXR-alpha (Homo sapiens), sequence (P19793 whole entry, looked up): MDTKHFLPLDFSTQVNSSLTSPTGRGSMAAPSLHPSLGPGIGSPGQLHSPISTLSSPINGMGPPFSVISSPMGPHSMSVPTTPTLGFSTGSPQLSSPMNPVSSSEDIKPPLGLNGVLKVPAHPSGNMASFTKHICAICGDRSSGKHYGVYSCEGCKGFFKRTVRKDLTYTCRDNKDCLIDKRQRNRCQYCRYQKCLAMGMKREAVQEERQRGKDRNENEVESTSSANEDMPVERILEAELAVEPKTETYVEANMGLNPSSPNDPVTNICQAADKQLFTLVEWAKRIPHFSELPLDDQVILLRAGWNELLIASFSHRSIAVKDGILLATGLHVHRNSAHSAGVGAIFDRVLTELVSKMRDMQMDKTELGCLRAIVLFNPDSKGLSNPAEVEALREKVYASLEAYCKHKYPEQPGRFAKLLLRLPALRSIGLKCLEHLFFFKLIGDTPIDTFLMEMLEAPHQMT
Outline: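 Reporter activation is measured as beta-lactamase activity via FRET substrate cleavage (emission 460/530 nm) in HEK 293T cells expressing an RXR-alpha-driven bla construct, following 16 hr compound exposure at 37 C.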

[4] = qHTS assay to identify small molecule agonists of the RXR signaling pathway - cell viability counter screen (AID 1159529; active = well fitted curve in the direction sought with a large enough effect in the repeat runs; an effect the other way counts as inactive or inconclusive; note: nearly all actives have a fitted effect of over 50% in size; note: potency is the fitted concentration of half-maximal effect)
Outline: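 Tox21 10K compounds were tested for cytotoxicity against GeneBLAzer RXR-alpha HEK 293T cells grown in 2% charcoal-stripped FBS. Exposure lasted 16 hr at 37 C, 5% CO2; viability read by CellTiter-Glo luminescence.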

[5] = qHTS assay to identify small molecule antagonists of the retinoid-related orphan receptor gamma (ROR-gamma) signaling pathway - cell viability counter screen (AID 1159520; active = well fitted curve in the direction sought with a large enough effect in the repeat runs; an effect the other way counts as inactive or inconclusive; note: nearly all actives have a fitted effect of over 50% in size; note: potency is the fitted concentration of half-maximal effect)
Outline: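 Cytotoxicity was read from cellular ATP (CellTiter-Glo luminescence) after 16 hr at 37 C with 1 uM doxycycline induction. The inducer was added 2 hr after compound transfer to Tet-on ROR gamma CHO cells.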

[6] = target: Nuclear receptor ROR-gamma (Homo sapiens) (UniProt P51449); experiment: qHTS assay to identify small molecule antagonists of the retinoid-related orphan receptor gamma (ROR-gamma) signaling pathway (AID 1159521; active = well fitted curve in the direction sought with a large enough effect in the repeat runs; an effect the other way counts as inactive or inconclusive;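 note: CHO cells with doxycycline inducible ROR-gamma driving an RORE luciferase reporter; top concentration of the series differs between compounds; % is set by controls: 0 for no effect and ±100 for the full control effect; nearly all actives have a fitted effect of over 50% in size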)
Outline: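 Readout: ONE-Glo luciferase luminescence, 30 min at room temperature. System: Tet-on RORγ CHO, RORE-LUC. Sequence: compound 2 h, doxycycline 1 uM final, 16 h at 37 C.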

[7] = qHTS assay to identify small molecule antagonists of the peroxisome proliferator-activated receptor delta (PPARd) signaling pathway - cell viability counter screen (AID 743213; active = well fitted curve in the direction sought with a large enough effect in the repeat runs; an effect the other way counts as inactive or inconclusive; note: % is set by controls: 0 for no effect and ±100 for the full control effect; nearly all actives have a fitted effect of over 50% in size)
Outline: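 CellTiter-Glo was added to PPARd-bla HEK293H wells following 17 h compound treatment in the presence of 300 nM L165041. Luminescence was recorded after 30 min at room temperature.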

[8] = target: Peroxisome proliferator-activated receptor delta (Homo sapiens) (UniProt Q03181); experiment: qHTS assay to identify small molecule antagonists of the peroxisome proliferator-activated receptor delta (PPARd) signaling pathway (AID 743215; active = well fitted inhibition curve with a large enough effect in the signal ratio in the repeat runs, not every such curve was filed as active; the % refers to the signal ratio;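 note: cells stimulated with agonist L165041 at 300 nM final during compound exposure; series mostly up to about 62 µM; % is set by controls: 0 for no effect and ±100 for the full control effect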)
Peroxisome proliferator-activated receptor delta (Homo sapiens), sequence (Q03181 whole entry, looked up): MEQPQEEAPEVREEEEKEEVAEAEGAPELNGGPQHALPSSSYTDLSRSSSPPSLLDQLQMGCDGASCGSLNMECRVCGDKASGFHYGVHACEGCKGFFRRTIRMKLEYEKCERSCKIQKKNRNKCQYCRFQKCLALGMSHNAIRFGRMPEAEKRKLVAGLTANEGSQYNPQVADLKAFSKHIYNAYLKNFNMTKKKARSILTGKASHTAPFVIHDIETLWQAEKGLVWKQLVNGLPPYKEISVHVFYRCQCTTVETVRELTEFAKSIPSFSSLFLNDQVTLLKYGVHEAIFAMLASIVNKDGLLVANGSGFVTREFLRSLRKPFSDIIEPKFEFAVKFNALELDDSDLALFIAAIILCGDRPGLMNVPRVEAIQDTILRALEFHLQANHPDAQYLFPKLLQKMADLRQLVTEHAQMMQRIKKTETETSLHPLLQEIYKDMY
Outline: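 Inhibition of L165041-driven (300 nM final) PPARd signaling is scored in HEK293H UAS-bla cells. Exposure lasts 17 h at 37 C; beta-lactamase activity is then read by FRET substrate fluorescence after 2 h at room temperature.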

[9] = target: Bile acid receptor (Homo sapiens) (UniProt Q96RI1); experiment: qHTS assay to identify small molecule agonists of the farnesoid-X-receptor (FXR) signaling pathway (AID 743220; active = well fitted activation curve with a large enough effect in the signal ratio in the repeat runs, not every such curve was filed as active; the % refers to the signal ratio; note: % is set by controls: 0 for no effect and ±100 for the full control effect)
Bile acid receptor (Homo sapiens), sequence (Q96RI1 whole entry, looked up): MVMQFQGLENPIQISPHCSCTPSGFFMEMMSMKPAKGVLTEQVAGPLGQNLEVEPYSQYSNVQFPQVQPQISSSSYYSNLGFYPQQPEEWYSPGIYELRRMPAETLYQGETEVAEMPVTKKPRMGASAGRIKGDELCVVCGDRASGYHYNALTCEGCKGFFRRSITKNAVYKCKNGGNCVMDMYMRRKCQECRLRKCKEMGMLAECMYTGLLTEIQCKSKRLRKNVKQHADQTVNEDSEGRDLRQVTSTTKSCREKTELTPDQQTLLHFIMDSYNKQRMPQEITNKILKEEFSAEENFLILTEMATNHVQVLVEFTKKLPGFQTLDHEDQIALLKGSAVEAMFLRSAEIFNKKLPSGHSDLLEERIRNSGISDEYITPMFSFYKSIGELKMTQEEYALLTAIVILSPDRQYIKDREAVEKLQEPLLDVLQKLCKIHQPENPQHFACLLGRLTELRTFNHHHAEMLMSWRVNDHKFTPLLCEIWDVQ
Outline: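 Beta-lactamase reporter under UAS control in GeneBLAzer FXR HEK 293T cells (5000/well) measured with LiveBLAzer FRET substrate after 2 h at room temperature. Compound exposure lasted 16 h at 37C.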

[10] = qHTS assay to identify small molecule antagonists of the farnesoid-X-receptor (FXR) signaling pathway - cell viability counter screen (AID 743221; active = well fitted cell-killing curve with a large enough effect in the repeat runs, not every such curve was filed as active)
Outline: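 CellTiter-Glo, 30 min RT, luminescence; same wells as the LiveBLAzer FRET read. Cells: FXR-UAS-bla HEK 293T. Treatment: compound with chenodeoxycholic acid 50 uM final, 16 h at 37 C.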

[11] = target: Vitamin D3 receptor (Homo sapiens) (UniProt P11473); experiment: qHTS assay to identify small molecule agonists of the vitamin D receptor (VDR) signaling pathway (AID 743222); note: % is set by controls: 0 for no effect and ±100 for the full control effect
Vitamin D3 receptor (Homo sapiens), sequence (P11473 whole entry, looked up): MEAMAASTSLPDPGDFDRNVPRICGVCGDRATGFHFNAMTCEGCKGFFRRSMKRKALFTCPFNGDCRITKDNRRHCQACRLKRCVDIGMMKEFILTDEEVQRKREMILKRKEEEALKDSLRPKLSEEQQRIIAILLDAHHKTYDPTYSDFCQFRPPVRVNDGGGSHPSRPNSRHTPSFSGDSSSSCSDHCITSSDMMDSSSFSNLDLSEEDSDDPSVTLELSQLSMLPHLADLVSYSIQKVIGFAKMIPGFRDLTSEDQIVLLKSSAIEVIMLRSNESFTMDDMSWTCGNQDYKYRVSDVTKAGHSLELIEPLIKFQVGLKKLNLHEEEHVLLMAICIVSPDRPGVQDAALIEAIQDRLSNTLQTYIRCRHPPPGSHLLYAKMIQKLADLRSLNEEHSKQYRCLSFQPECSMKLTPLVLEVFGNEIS
Outline: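 Quantitative HTS agonist-mode screen: compounds in DMSO were pin-transferred onto VDR-bla cells and incubated 16 h at 37C, 5% CO2. Reporter activity was detected with LiveBLAzer B/G FRET substrate after 2 h at room temperature.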

[12] = qHTS assay to identify small molecule agonists of the vitamin D receptor (VDR) signaling pathway - cell viability counter screen (AID 743224; active = well fitted curve in the direction sought with a large enough effect in the repeat runs; an effect the other way counts as inactive or inconclusive)
Outline: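 Viability is measured in the same wells as the VDR-bla reporter assay: after 16 h compound treatment and 2 h substrate loading, CellTiter-Glo is added and luminescence read 30 min later.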

[13] = qHTS assay to identify small molecule antagonists of the vitamin D receptor (VDR) signaling pathway - cell viability counter screen (AID 743225; active = well fitted curve in the direction sought with a large enough effect in the repeat runs; an effect the other way counts as inactive or inconclusive)
Outline: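 Cytotoxicity toward the VDR-bla HEK 293T line was scored by ATP-based CellTiter-Glo luminescence, read in the wells already used for the beta-lactamase readout after 16 h compound treatment under 3 nM 1-alpha,25-dihydroxyvitamin D3 stimulation.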

CC(=[OH+])/C=C(/C)[O-].CC(=[OH+])/C=C(\C)[O-].CC(=[OH+])/C=C(\C)[O-].[Fe]
inactive: Potency [1] | Potency [2] | outcome [3] | Potency [4]

COP(N)(=S)OC
inactive: Potency [5] | Potency [1] | Potency [2] | outcome [3] | Potency [4]

C=COCCCl
inactive: Potency [6] | Potency [1] | Potency [2] | outcome [3] | Potency [4]

Brc1c(Br)c(Br)c(Oc2c(Br)c(Br)c(Br)c(Br)c2Br)c(Br)c1Br
inactive: activity, negative = cytotoxicity [5] -0.215% [at 19 µM] | viability change, negative = cytotoxic [1] 2.51% [at 15.8 µM] | activation [2] 8.87% [at 15.8 µM] | activation [3] 5.85% [at 15.8 µM] | activity change, negative = cytotoxicity [4] 2.64% [at 15.8 µM]

ClC1=C(Cl)[C@]2(Cl)[C@@H]3[C@@H](Cl)[C@@H](Cl)C[C@@H]3[C@@]1(Cl)C2(Cl)Cl
inactive: Potency [5] | Potency [2] | outcome [3] | Potency [4]

OC(Cc1ccccc1Cl)(Cn1cncn1)C1(Cl)CC1 (stereo not given)
inactive: Potency [5] | Potency [1] | Potency [2] | outcome [3] | Potency [4]

N#Cc1ccc(O)cc1
inactive: Potency [5] | Potency [1] | Potency [2] | outcome [3]

CC(Cl)CN(C)C (stereo not given)
inactive: Potency [6] | Potency [4]

CN(CCCC(=O)c1cccnc1)N=O
inactive: Potency [2] | outcome [3] | Potency [4]

Clc1ccc(-c2ccc(Cl)c(Cl)c2Cl)c(Cl)c1Cl
inactive: Potency [7] | Potency [8] | outcome [9] | Potency [10] | Potency [11] | Potency [12] | Potency [13] | Potency [6] | Potency [1] | Potency [2]

N#CCc1ccc(Cl)cc1
inactive: Potency [6] | Potency [1] | Potency [2] | outcome [3] | Potency [4]

O=C1C=CC(=O)c2ccccc21
active: Potency [5] 3.44 µM | Potency [1] 15.5 µM | Potency [4] 9.77 µM
